Assay results reported in ChEMBL document CHEMBL4513135, “CO-ADD screening of IQOG CSIS (Spain) compounds”.
Potency and affinity values are given separately.

How the values were obtained:
[1] = system: Klebsiella pneumoniae; settings: Concentration 32 ug.mL-1; ASSAY_TEST Inhibition of Bacterial Growth; detection method Absorption (OD600); MEDIA CAMHB; plate type 384well; NBS; CORNING #3640; time 18 hr
[2] = system: Candida albicans; settings: 32 ug/mL
[3] = system: Cryptococcus neoformans; settings: Concentration 32 ug.mL-1; ASSAY_TEST Inhibition of Fungal Growth; detection method Resazurin; Absorption (OD600-OD570); plate type 384well; NBS; CORNING #3640

SMILES | Inhibition [1] [%] | Inhibition [2] [%] | Inhibition [3] [%]
CC(C)(C)OC(=O)Nc1ccc(Br)cn1 | 23.74 | 1.83 | -55.05
O=C(Cc1ccccc1)N/N=C/c1c[nH]c2ccccc12 | 20.21 | 3.09 | -2.34
CCCC(=O)NCc1c(-c2ccc(Cl)cc2)nc2ccccn12 | -10.71 | 1.27 | -9.45
COc1ccc(C2c3c(nc4c(c3N)CCCC4)Oc3ccc4ccccc4c32)cc1 (centres undefined) | 8.01 | 0.67 | 1.85
O=C(Cc1cccc2ccccc12)N/N=C/c1c[nH]c2ccccc12 | 10.96 | 1.2 | -4.19
CC(=O)CC(=O)N1[C@@H]2C[C@H]3CCC2(CS1(=O)=O)C3(C)C | 13.63 | 5.03 | -2.49
Nc1nc(N)c(C=O)c(-c2ccccc2)c1C=O | -1.67 | 9.69 | -7.8
Cc1ccc2[nH]c(=O)c(C=O)cc2c1 | 6.41 | 1.79 | 4.75
Cc1ccc2nc(Cl)c(/C=N/C(C)(C)C)cc2c1 | 7.37 | 7.21 | -0.47
COc1ccc(C2C(C#N)=C(N)Oc3ccc4ccccc4c32)cc1OC (centres undefined) | 12.8 | 5.6 | -62.6
CCOC(=O)N/N=C/c1ccccc1 | 8.83 | 4.9 | -5.96
Cc1[nH]c2ccc(OCc3ccccc3)cc2c1C(=O)NN | 5.83 | 1.23 | -5.65
Cn1ccnc1C1C2=C(CC(C)(C)CC2=O)Oc2nc3c(c(N)c21)CCCC3 (centres undefined) | 9.51 | 1.3 | -60.42
